NS1 inh: inhibitors of influenza NS1 protein function | 0.4% of 270,000 active | Potency, µM (titrated, usually from 46.1 µM), for the others: at the top dose activity, positive = more growth | AID 2326; further: potency means the concentration at half of the fitted maximal effect; actives are rising curves; nearly all actives have a fitted effect of over 50% in size
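Compounds were scored for reversing the slow growth caused by influenza A NS1 in S. cerevisiae, measured by optical density at 600 nm. Assay medium contained 2% galactose at pH 6.0; NS1-free yeast of the same strain were the positive control.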
Pf growth 96h: inhibits malaria parasite growth, 96 h. P. falciparum luciferase reporter growth, 96 h. Potency, µM (titrated, usually from 28.7 µM), for inactives: top-dose activity change, negative = inhibition, usual class: inhibitors. 6.9% of 320,000 active. AID 504834; active means well fitted inhibition curve with a large enough effect; inconclusive means small, poorly fitted or top-dose-only effect, or another doubt; inactive means no such curve, though single readings can be large or run the other way; further: potency means the concentration at half of the fitted maximal effect; on the % scale 0 is the no-effect control and ±100 the full control effect
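Two-generation exposure (96 h) targets delayed-death phenotype. Reporter parasites carrying integrated firefly luciferase, in red cells at 2% hematocrit and 0.05% parasitemia final, kept at 37 C, 5% CO2; luminescence loss indicates inhibition.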
Cycloheximide cs: counter-screen hit for Shiga toxin inhibitors, cycloheximide | cell reporter, cycloheximide protein synthesis inhibition counterscreen | 12% of 300,000 active | max response, %; in the data active means max response mostly above about 13%, no sharp cut-off; inactive means mostly below about 14%; further: read at 38.3 µM for the half of the compounds with a filed dose; 0% is about no effect
Pf growth 48h: P. falciparum growth inhibition at 48 hours (one generation). P. falciparum luciferase growth in erythrocytes, 48 h. Potency, µM (doses to about 28.7 µM), for inactives: at the highest dose activity change, negative = inhibition, hits mostly inhibitors. 5.9% of 310,000 active. AID 504832; active means well fitted inhibition curve with a large enough effect; inconclusive means small, poorly fitted or top-dose-only effect, or another doubt; inactive means no such curve, though single readings can be large or run the other way; further: potency means the concentration at half of the fitted maximal effect; on the % scale 0 is the no-effect control and ±100 the full control effect
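In quantitative HTS format, infected erythrocytes bearing luciferase-reporter parasites were treated for a single generation at 37 C. Luminescence after adding detection reagent served as the growth measure.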
Shiga inhibitor: Shiga toxin inhibition. inhibition, % at 38.7 µM. Vero cells, Shiga toxin protein synthesis inhibition reporter. 9.2% of 290,000 active. AID 2315; in the data active means inhibition mostly above about 28%, no sharp cut-off; inactive means mostly below about 43%; further: 0% is about no effect
SARS PLP yeast: SARS-CoV PLP inhibition in yeast. S. cerevisiae expressing SARS-CoV PLpro, growth rescue. Potency, µM (highest dose often 32.9 µM), for the others: at the highest dose activity, positive = growth rescue, hits mostly activators. 0.19% of 330,000 active; further: potency means the concentration at half of the fitted maximal effect; 0% is about no effect; nearly all actives have a fitted effect of over 55% in size
Starred values were filed as active, the others as inactive. Shown are actives, neighbours in structure and some others; about 21% of the full set was active somewhere. Unless noted, the call rests on the fitted dose curve.

Cc1cc(C)nc(Oc2ccc(Br)cc2Br)n1 was read as NS1 inh -1%, Pf growth 96h -11%, Cycloheximide cs 25*, Pf growth 48h 40%, Shiga inhibitor 77* and SARS PLP yeast 0%.
For C=CCn1c(SCC(=O)Nc2cc(C)on2)nc2sc(CC)cc2c1=O the results were NS1 inh inconclusive, Cycloheximide cs -2, Pf growth 48h -12%, Shiga inhibitor -20 and SARS PLP yeast 2%.
For CC(C)(C)NC(=O)[C@H]1CN(Cc2cccnc2)CCN1C[C@@H](O)C[C@@H](Cc1ccccc1)C(=O)N[C@H]1c2ccccc2C[C@H]1O the results were Pf growth 96h -17%, Cycloheximide cs -4, Pf growth 48h 11µM* and Shiga inhibitor -9.
Screening CC(=O)Nc1ccc2c(c1)ncn2C returned NS1 inh 11%, Pf growth 96h -20%, Cycloheximide cs -2, Pf growth 48h 30%, Shiga inhibitor -4 and SARS PLP yeast 25%.
`Cc1cc(C)cc(-n2ncc3c2CCCC3NC(=O)CCN2CCCC2=O)c1` (stereo not given) gave NS1 inh 6%, Pf growth 96h inconclusive, Cycloheximide cs 17, Pf growth 48h 36%, Shiga inhibitor 30 and SARS PLP yeast 27%.
Screening O=C(N/N=C/c1ccncc1)c1ccc2c(c1)OCO2 returned Pf growth 96h inconclusive, Cycloheximide cs 24*, Pf growth 48h 109%, Shiga inhibitor 76* and SARS PLP yeast -7%.
C=C1CCC2C(C)(C)[C@@H](O)CC[C@@]2(C)[C@@H]1COc1ccc2ccc(=O)oc2c1 (stereo not given in full) was read as NS1 inh -31%, Pf growth 96h 5.2µM*, Cycloheximide cs -6, Pf growth 48h 12µM*, Shiga inhibitor 2 and SARS PLP yeast -9%.
`NS(=O)(=O)c1ccc(NC2=CC(c3ccc([N+](=O)[O-])cc3)N(c3ccc(S(N)(=O)=O)cc3)C2=O)cc1` (stereo not given) gave NS1 inh -1%, Pf growth 96h -10%, Cycloheximide cs -2, Pf growth 48h inconclusive, Shiga inhibitor 1 and SARS PLP yeast -4%.
Screening N#C/C(=C\Nc1ccc2c(c1)OCCO2)C(=O)NCc1ccco1 returned NS1 inh -3%, Pf growth 96h 47%, Cycloheximide cs 20, Pf growth 48h 44%, Shiga inhibitor 32* and SARS PLP yeast 0%.
COc1ccc(N(CC(=O)NC(C)C)S(=O)(=O)c2ccc(NC(C)=O)cc2)cc1 was read as NS1 inh -2%, Pf growth 96h inconclusive, Cycloheximide cs -2, Shiga inhibitor -10 and SARS PLP yeast -6%.
Screening CCCCNc1c(-c2cccc(-c3ccc(OC)cc3)c2)nc2ccc(C)cn12 returned Pf growth 96h 3.7µM*, Pf growth 48h 3.3µM* and SARS PLP yeast 0%.
Screening CN(C)C(=O)c1cc(C(=O)c2ccc(C(F)(F)F)cc2F)c[nH]1 returned Pf growth 96h 187%, Cycloheximide cs 42*, Pf growth 48h inactive, Shiga inhibitor 92* and SARS PLP yeast -1%.
`O=C1C=C(c2ccc3c(c2)OCCO3)C[C@@H](c2ccc(F)cc2)C1` gave Pf growth 96h inconclusive, Pf growth 48h -19% and SARS PLP yeast 2%.
Screening Cc1ccc(C(=O)N(C)CC(=O)Nc2ccc(Cl)c(C(F)(F)F)c2)cc1S(=O)(=O)N1CCCCC1 returned Pf growth 96h inconclusive, Pf growth 48h 9.3µM* and SARS PLP yeast 0%.
Screening CCc1ccccc1-n1ncc(C(=O)Nc2ccccc2OC)c1C returned NS1 inh -144%, Pf growth 96h 13µM*, Cycloheximide cs 1, Pf growth 48h 12µM*, Shiga inhibitor 22 and SARS PLP yeast -24%.
O=C(O)c1ccc(-c2ccccc2)[nH]c1=O was read as NS1 inh 0%, Pf growth 96h 22%, Cycloheximide cs -1, Pf growth 48h 10%, Shiga inhibitor 3 and SARS PLP yeast 4%.
Cc1nc(Cl)sc1C(=O)Nc1cccc2ccccc12 was read as NS1 inh -39%, Pf growth 96h -4%, Cycloheximide cs 8, Pf growth 48h -3%, Shiga inhibitor 10 and SARS PLP yeast 13%.
For COc1cccc(/C=N/NC(=O)C(=O)N2CCCC2)c1O the results were NS1 inh -165%, Pf growth 96h 30%, Cycloheximide cs 61*, Pf growth 48h inconclusive, Shiga inhibitor active and SARS PLP yeast inconclusive.
Screening CN(c1cnn(-c2ccccc2)c(=O)c1Cl)n1cccc1 returned NS1 inh -3%, Pf growth 96h 44%, Cycloheximide cs 34*, Pf growth 48h 41%, Shiga inhibitor 56* and SARS PLP yeast 0%.
Screening CCOc1ccc(N(CC(=O)NCC2CCCO2)C(=O)CCC(=O)Nc2ccccn2)cc1 (stereo not given) returned NS1 inh -7%, Pf growth 96h inconclusive, Cycloheximide cs -3, Pf growth 48h inconclusive, Shiga inhibitor -2 and SARS PLP yeast 12%.
For NC(=O)C1CCCN(C(=S)Nc2cccc3ccccc23)C1 (stereo not given) the results were NS1 inh 2%, Pf growth 96h 13µM*, Cycloheximide cs -8, Pf growth 48h 3%, Shiga inhibitor -9 and SARS PLP yeast 25%.
CCn1c(SCC(=O)Nc2ccc(OC)c(S(=O)(=O)N3CCCCC3)c2)nnc1C1CC1 was read as Pf growth 96h inconclusive, Pf growth 48h -19% and SARS PLP yeast 0%.
CC(C)CC1c2[nH]c3ccccc3c2CCN1C(=O)CCC(=O)N(C)C (stereo not given) was read as NS1 inh -5%, Pf growth 96h 6.6µM*, Cycloheximide cs 18, Pf growth 48h 1%, Shiga inhibitor 44* and SARS PLP yeast 0%.
COc1ccc([C@@H]2CC=C(C(=O)O)[C@H](c3ccccc3F)N2S(=O)(=O)c2ccc(C)cc2)cc1OC was read as Pf growth 96h inconclusive, Pf growth 48h inconclusive and SARS PLP yeast 3%.

Compound activity from PubChem BioAssay.
